Assay results: PubChem BioAssay AID1159580 (chemical genetic matrix, 2015)
About 2,000 (36%) of roughly 5,500 compounds were called active. Inconclusive results (about 18%) are left out. Cut-off read from the data, not from the text of the source: active = normalized growth mostly below about 0.91 (no sharp cut-off); inconclusive = no clear call, values can overlap the other calls; inactive = mostly above about 0.92. The list shows a part of the results.

Assay: chemical genetic growth profiling, strain panel (AID 1159580);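 note: tested at 20 µM; growth read once vehicle control cultures reached saturation at 30 °C; 1 = growth at the plate median or of vehicle wells; lower values mean less growth of the strain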
Conditions: growth OD

Measured: normalized growth

C[N+]1(C)C2CC(OC(=O)[C@@H](CO)c3ccccc3)CC1C1OC12 (stereo partly drawn)
inactive: S. cerevisiae deletion strains, locus YJR066W, strain TOR1, stronger effect = lower value 0.976 | S. cerevisiae deletion strains, locus YJR075W, strain HOC1, stronger effect = lower value 1.01 | S. cerevisiae deletion strains, locus YKL009W, strain mrt4, stronger effect = lower value 1 | S. cerevisiae deletion strains, locus YKL068W, stronger effect = lower value 1 | S. cerevisiae deletion strains, locus YKL085W, strain MDH1 (second series), stronger effect = lower value 1.01 | S. cerevisiae deletion strains, locus YKL085W, strain MDH1, stronger effect = lower value 1.01 | S. cerevisiae deletion strains, locus YKL160W, strain elf1, stronger effect = lower value 0.955 | S. cerevisiae deletion strains, locus YKL190W, strain CNB1, stronger effect = lower value 1.03 | S. cerevisiae deletion strains, locus YKR001C, strain vps1, stronger effect = lower value 1.02 | S. cerevisiae deletion strains, locus YKR026C, strain gcn3, stronger effect = lower value 0.984 | S. cerevisiae deletion strains, locus YKR091W, strain srl3, stronger effect = lower value 0.968 | S. cerevisiae deletion strains, locus YLL001W, strain dnm1, stronger effect = lower value 0.933 | S. cerevisiae deletion strains, locus YLL026W, stronger effect = lower value 0.985 | S. cerevisiae deletion strains, locus YLL041C, strain sdh2, stronger effect = lower value 0.984 | S. cerevisiae deletion strains, locus YLR027C, strain aat2, stronger effect = lower value 0.982 | S. cerevisiae deletion strains, locus YLR039C, strain RIC1, stronger effect = lower value 1.02 | S. cerevisiae deletion strains, locus YLR058C, strain SHM2, stronger effect = lower value 1.02 | S. cerevisiae deletion strains, locus YLR102C, strain apc9, stronger effect = lower value 1.02 | S. cerevisiae deletion strains, locus YLR113W, strain HOG1, stronger effect = lower value 1 | S. cerevisiae deletion strains, locus YLR221C, strain rsa3, stronger effect = lower value 0.91 | S. cerevisiae deletion strains, locus YLR258W, strain gsy2, stronger effect = lower value 0.969 | S. cerevisiae deletion strains, locus YLR262C, strain YPT6 (second series), stronger effect = lower value 0.973 | S. cerevisiae deletion strains, locus YLR262C, strain YPT6, stronger effect = lower value 1.06 | S. cerevisiae deletion strains, locus YLR268W, strain sec22, stronger effect = lower value 1.03 | S. cerevisiae deletion strains, locus YLR320W, strain mms22, stronger effect = lower value 0.94 | S. cerevisiae deletion strains, locus YLR330W, strain CHS5, stronger effect = lower value 1.02 | S. cerevisiae deletion strains, locus YLR342W, strain FKS1 (second series), stronger effect = lower value 1.03 | S. cerevisiae deletion strains, locus YLR342W, strain FKS1, stronger effect = lower value 0.962 | S. cerevisiae deletion strains, locus YLR357W, strain rsc2, stronger effect = lower value 0.979 | S. cerevisiae deletion strains, locus YLR370C, strain arc18, stronger effect = lower value 0.948 | S. cerevisiae deletion strains, locus YLR371W, strain rom2, stronger effect = lower value 1 | S. cerevisiae deletion strains, locus YLR384C, strain iki3, stronger effect = lower value 0.97 | S. cerevisiae deletion strains, locus YLR418C, strain cdc73, stronger effect = lower value 1.05 | S. cerevisiae deletion strains, locus YML016C, strain PPZ1, stronger effect = lower value 1.01 | S. cerevisiae deletion strains, locus YML032C, strain rad52, stronger effect = lower value 1.01 | S. cerevisiae deletion strains, locus YML124C, strain tub3, stronger effect = lower value 1.03 | S. cerevisiae deletion strains, locus YMR058W, strain fet3, stronger effect = lower value 0.973 | S. cerevisiae deletion strains, locus YMR078C, strain ctf18, stronger effect = lower value 1.02 | S. cerevisiae deletion strains, locus YMR125W, strain sto1, stronger effect = lower value 0.962 | S. cerevisiae deletion strains, locus YMR129W, stronger effect = lower value 0.982 | S. cerevisiae deletion strains, locus YMR205C, strain PFK2, stronger effect = lower value 0.956 | S. cerevisiae deletion strains, locus YMR223W, strain ubp8, stronger effect = lower value 1.05 | S. cerevisiae deletion strains, locus YMR231W, strain pep5, stronger effect = lower value 0.989 | S. cerevisiae deletion strains, locus YMR307W, strain GAS1, stronger effect = lower value 1.05 | S. cerevisiae deletion strains, locus YNL067W, strain RPL9B, stronger effect = lower value 1.02 | S. cerevisiae deletion strains, locus YNL071W, strain lat1, stronger effect = lower value 0.978 | S. cerevisiae deletion strains, locus YNL183C, strain NPR1, stronger effect = lower value 0.957 | S. cerevisiae deletion strains, locus YNL209W, strain ssb2, stronger effect = lower value 0.959 | S. cerevisiae deletion strains, locus YNL233W, strain BNI4, stronger effect = lower value 1.01 | S. cerevisiae deletion strains, locus YNL248C, strain rpa49, stronger effect = lower value 0.971 | S. cerevisiae deletion strains, locus YNL250W, strain rad50, stronger effect = lower value 1.02 | S. cerevisiae deletion strains, locus YNL271C, strain bni1, stronger effect = lower value 1.01 | S. cerevisiae deletion strains, locus YNL298W, strain CLA4, stronger effect = lower value 1.02 | S. cerevisiae deletion strains, locus YNL307C, strain MCK1, stronger effect = lower value 1.02 | S. cerevisiae deletion strains, locus YNL322C, strain KRE1 (second series), stronger effect = lower value 0.936 | S. cerevisiae deletion strains, locus YNR049C, strain mso1, stronger effect = lower value 0.964 | S. cerevisiae deletion strains, locus YNR052C, strain pop2, stronger effect = lower value 1.02 | S. cerevisiae deletion strains, locus YOL012C, strain htz1 1.54 | S. cerevisiae deletion strains, locus YOL147C, strain pex11, stronger effect = lower value 1.03 | S. cerevisiae deletion strains, locus YOR001W, strain rrp6, stronger effect = lower value 1.04 | S. cerevisiae deletion strains, locus YOR061W, strain CKA2, stronger effect = lower value 1.01 | S. cerevisiae deletion strains, locus YOR069W, strain VPS5, stronger effect = lower value 1.01 | S. cerevisiae deletion strains, locus YOR070C, strain gyp1, stronger effect = lower value 0.99 | S. cerevisiae deletion strains, locus YOR080W, strain dia2, stronger effect = lower value 0.952 | S. cerevisiae deletion strains, locus YOR083W, strain WHI5, stronger effect = lower value 0.962 | S. cerevisiae deletion strains, locus YOR106W, strain vam3, stronger effect = lower value 0.933 | S. cerevisiae deletion strains, locus YOR136W, strain idh2, stronger effect = lower value 1.02 | S. cerevisiae deletion strains, locus YOR144C, strain elg1, stronger effect = lower value 1.01 | S. cerevisiae deletion strains, locus YOR184W, strain ser1, stronger effect = lower value 1.03 | S. cerevisiae deletion strains, locus YOR231W, strain MKK1, stronger effect = lower value 0.998 | S. cerevisiae deletion strains, locus YOR265W, strain rbl2, stronger effect = lower value 0.965 | S. cerevisiae deletion strains, locus YOR270C, strain vph1, stronger effect = lower value 0.935 | S. cerevisiae deletion strains, locus YOR316C, strain cot1, stronger effect = lower value 1.02 | S. cerevisiae deletion strains, locus YPL051W, strain arl3, stronger effect = lower value 0.988 | S. cerevisiae deletion strains, locus YPL055C, strain LGE1, stronger effect = lower value 1.05 | S. cerevisiae deletion strains, locus YPL078C, strain atp4, stronger effect = lower value 0.956 | S. cerevisiae deletion strains, locus YPL106C, strain sse1, stronger effect = lower value 0.94 | S. cerevisiae deletion strains, locus YPL240C, strain hsp82, stronger effect = lower value 0.978 | S. cerevisiae deletion strains, locus YPL241C, strain CIN2, stronger effect = lower value 1.01 | S. cerevisiae deletion strains, locus YPL256C, strain CLN2, stronger effect = lower value 1.05 | S. cerevisiae deletion strains, locus YPR119W, strain clb2, stronger effect = lower value 1.01 | S. cerevisiae deletion strains, locus YPR141C, strain kar3, stronger effect = lower value 1.01 | S. cerevisiae deletion strains, locus YPR163C, strain tif3, stronger effect = lower value 1.03 | S. cerevisiae deletion strains, locus YPR167C, strain met16, stronger effect = lower value 1.03 | S. cerevisiae deletion strains, strain wtn01, stronger effect = lower value 1.02 | S. cerevisiae strains, strain wild type, stronger effect = lower value 1.03
active: S. cerevisiae deletion strains, locus YML120C, strain ndi1, stronger effect = lower value 0.903 | S. cerevisiae deletion strains, locus YOR290C, strain snf2, stronger effect = lower value 0.865
